In PubChem BioAssay AID1210 (NMMLSC, 2008):
Calls of active or inactive are those of the source.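 Rule for the calls: active = blocks over 70% of labeled estradiol binding at 10 µM, or over a set limit at 100 nM; inactive = the rest.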

Biological target: Estrogen receptor beta (Homo sapiens) (UniProt Q92731)
Assay: ERbeta ligand binders by competition, primary screen, cell-based, Cos7 ERbeta-GFP, flow cytometry (AID 1210);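 note: 0% = DMSO vehicle wells and 100% = complete loss of labeled estradiol signal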
Settings: fluorescent estrogen binding, stronger effect = higher value
[1] = ligand binding inhibition, at 0.1 µM

Sequence of Estrogen receptor beta (Homo sapiens) (Q92731 whole entry, looked up): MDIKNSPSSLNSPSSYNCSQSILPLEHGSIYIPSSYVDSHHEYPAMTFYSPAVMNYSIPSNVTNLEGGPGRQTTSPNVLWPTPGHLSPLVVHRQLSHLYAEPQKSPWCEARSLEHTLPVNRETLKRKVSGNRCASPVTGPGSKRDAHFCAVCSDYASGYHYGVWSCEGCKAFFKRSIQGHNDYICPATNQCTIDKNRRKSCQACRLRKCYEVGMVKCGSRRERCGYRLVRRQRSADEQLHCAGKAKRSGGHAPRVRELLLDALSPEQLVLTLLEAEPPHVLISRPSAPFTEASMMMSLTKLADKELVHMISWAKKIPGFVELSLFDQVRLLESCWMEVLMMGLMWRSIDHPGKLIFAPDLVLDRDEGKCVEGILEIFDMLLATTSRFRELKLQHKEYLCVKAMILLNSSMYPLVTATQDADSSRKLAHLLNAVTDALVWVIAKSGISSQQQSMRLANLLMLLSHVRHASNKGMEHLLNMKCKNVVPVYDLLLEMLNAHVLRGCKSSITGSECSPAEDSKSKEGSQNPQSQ

Structure (SMILES)	inhibition (at 10 µM)	inhibition [1]
Cc1ccc(S(=O)(=O)Cc2ccc(C(=O)O)o2)cc1	54% (inactive)	27%
CCc1ccc2[nH]c(=O)c(CN(Cc3ccc4c(c3)OCO4)C(=O)c3ccco3)cc2c1	13% (inactive)	6%
COC(=O)c1[nH]c2ccc(C)cc2c1NC(=O)CN1CCCc2ccccc21	56% (inactive)	26%
CCOC(=O)Cn1cnc2sc3c(c2c1=O)CCC3	37% (inactive)	28%
O=C(CSc1nnc(-c2ccc(OC(F)F)cc2)o1)NC(=O)NCc1ccco1	39% (inactive)	44%
COc1ccc(Cc2nnc(NC(=O)Cc3cccs3)s2)cc1	17% (inactive)	29%
CSCCC(NC(=O)c1ccco1)C(=O)OCC(=O)Nc1sccc1C#N (stereo not given)	6% (inactive)	28%
COC(=O)c1ccc2c(=O)n(CC3CCCO3)c(SCC(=O)Nc3ccccc3Cl)nc2c1 (stereo not given)	65% (inactive)	4%
O=C(Cc1cccs1)Nc1ccc(S(=O)(=O)Nc2ncccn2)cc1	62% (inactive)	1%
CC(=O)c1ccc(NCC(=O)N2CCN(c3ccccc3)CC2)cc1	72% (active)	41%
Cc1cc(=O)[nH]c(SCC(=O)NCc2ccco2)n1	59% (inactive)	3%
Cc1cc(C(=O)O)ccc1-n1c(C)ccc1C	69% (inactive)	49%
CCCCN(CCCC)S(=O)(=O)c1ccc(NC(=O)Cc2cccs2)cc1	50% (inactive)	19%
Cc1snc2sc(C(=O)c3ccc(Br)cc3)c(N)c12	26% (inactive)	20%
Cc1ccc(Cn2c(NC(=O)c3ccco3)nc3ccccc32)cc1	10% (inactive)	19%
